Data reported in PubChem BioAssay.
Calls of active or inactive are those of the source. Unless noted, how the calls were made is not given here.

Experiments:
[1] = circadian clock period modulators, cell-based, LOPAC library, luminescence reporter (AID 2774); details: circadian reporter cells, at 7 µM, actives lie on both sides;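 further: values are relative to mean of DMSO wells on each plate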
[2] = tested on: Hepatitis C virus NS3 helicase; experiment: HCV NS3 helicase inhibitors, primary screen, biochemical, fluorescence polarization, LOPAC1280 library (AID 687035; in the data active means inhibition above about 37%); details: Purified HCV NS3 helicase, Cy5-dT15 ssDNA binding fluorescence polarization; stronger effect = higher value; concentration not given here
[3] = Cy5 fluorescence quenching or enhancement artefacts, artefact control for HCV NS3 helicase inhibitor project, biochemical, LOPAC1280 (AID 687037); details: Cy5-DNA-NS3h complex fluorescence interference counterscreen
[4] = sensitizers of A549 cells to miR-34 induction, primary screen, imaging, A549 dox-inducible miR-34, nuclei and caspase counts (AID 1347080;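 active means compounds whose cell count with miR-34 switched on is under 0.7 times the count with it off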); details: A549 miR-34 inducible, Hoechst nuclei count, 48 h
[5] = phospholipid biosynthesis inhibitors in animal cells, primary screen, cell-based, LOPAC library, screen 4 (AID 1347384); details: phospholipid biosynthesis inhibition screen, at 10 µM
[6] = viability rescue of complex I mutant cybrids, primary screen, cell-based, galactose medium, ATP luminescence (AID 1645843;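 active means z-score of at least 1.8 in each of two replicates, scored against plate mean and spread of sample wells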;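 further: positive z means more ATP and so rescue of galactose-driven cybrid death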); details: complex I mutant cybrid cells, 72 h, stronger effect = higher value
[7] = stronger effect = lower value, cell number ratio, induced over uninduced
[8] = measured here: relative caspase fold change +Dox/-Dox
[9] = measured here: total cells with miR-34 induction, stronger effect = lower value
[10] = measured here: total cells without miR-34 induction

NC(=O)C1=CN(C2OC(COP(=O)(O)OP(=O)(O)OC[C@H]3O[C@@H](n4cnc5c(N)ncnc54)C(OP(=O)(O)O)[C@H]3O)C(O)C2O)C=CC1 (some centres undefined)
period change [1]: -0.03 h (inactive)
inhibition [2]: -4% (inactive)
fluorescence ratio (interference) [3]: 1 (inactive)
fold change [4, 7]: 1.07 (inactive)
fold change [4, 8]: 1.18
cell count [4, 9]: 9810
cell count [4, 10]: 9130
outcome [5]: inactive
z-score [6]: 1.12 (inactive)

O=c1[nH]ccc2c(O)cccc12
period change [1]: 0.03 h (inactive)
inhibition [2]: -3% (inactive)
fluorescence ratio (interference) [3]: 0.9 (inactive)
fold change [4, 7]: 1.09 (inactive)
fold change [4, 8]: 1.24
cell count [4, 9]: 10100
cell count [4, 10]: 9200
outcome [5]: inactive
z-score [6]: 0.02 (inactive)

COc1ccc(NC(=O)/C=C/c2ccc(Cl)cc2)cc1
period change [1]: -0.055 h (inactive)
inhibition [2]: -2% (inactive)
fluorescence ratio (interference) [3]: 1 (inactive)
fold change [4, 7]: 1.13 (inactive)
fold change [4, 8]: 0.89
cell count [4, 9]: 7420
cell count [4, 10]: 6550
outcome [5]: inactive
z-score [6]: 0.42 (inactive)

Nc1nc(Nc2ccccc2)nc2c1ncn2[C@@H]1O[C@H](CO)[C@H](O)C1O (some centres undefined)
period change [1]: -0.07 h (inactive)
inhibition [2]: -4% (inactive)
fluorescence ratio (interference) [3]: 1 (inactive)
fold change [4, 7]: 0.974 (inactive)
fold change [4, 8]: 1.23
cell count [4, 9]: 9660
cell count [4, 10]: 9910
outcome [5]: inactive
z-score [6]: 0.02 (inactive)

COc1cc(/C=C(\C#N)C(=O)c2ccc(O)c(O)c2)cc(I)c1O
period change [1]: 0.035 h (inactive)
inhibition [2]: 37% (active)
fluorescence ratio (interference) [3]: 0.9 (inactive)
fold change [4, 7]: 0.957 (inactive)
fold change [4, 8]: 1.26
cell count [4, 9]: 9980
cell count [4, 10]: 10400
outcome [5]: inactive
z-score [6]: 0.8 (inactive)

COC(=O)C(N)Cc1ccc(Cl)cc1 (centres undefined)
period change [1]: -0.02 h (inactive)
inhibition [2]: 1% (inactive)
fluorescence ratio (interference) [3]: 1 (inactive)
fold change [4, 7]: 0.984 (inactive)
fold change [4, 8]: 1.85
cell count [4, 9]: 9580
cell count [4, 10]: 9740
outcome [5]: inactive
z-score [6]: 0.46 (inactive)

N[C@@H](CCCC(=O)O)C(=O)O
period change [1]: 0.11 h (inactive)
inhibition [2]: -1% (inactive)
fluorescence ratio (interference) [3]: 0.9 (inactive)
fold change [4, 7]: 1.05 (inactive)
fold change [4, 8]: 0.58
cell count [4, 9]: 10400
cell count [4, 10]: 9930
outcome [5]: inactive
z-score [6]: 0.595 (inactive)

COc1ccccc1N1CCN(CCN(C(=O)c2ccc(F)cc2)c2ccccn2)CC1
period change [1]: 0.22 h (inactive)
inhibition [2]: -4% (inactive)
fluorescence ratio (interference) [3]: 0.9 (inactive)
fold change [4, 7]: 1.08 (inactive)
fold change [4, 8]: 1.52
cell count [4, 9]: 10200
cell count [4, 10]: 9450
outcome [5]: inactive
z-score [6]: -0.25 (inactive)

CC(N)(C(=O)O)c1ccc(C(=O)O)cc1 (centres undefined)
period change [1]: -0.11 h (inactive)
inhibition [2]: -2% (inactive)
fluorescence ratio (interference) [3]: 1 (inactive)
fold change [4, 7]: 1.05 (inactive)
fold change [4, 8]: 1.27
cell count [4, 9]: 11100
cell count [4, 10]: 10600
outcome [5]: inactive
z-score [6]: 0.615 (inactive)

O=C(c1ccc2c(c1)OCCO2)N1CCCCC1
period change [1]: -0.22 h (inactive)
inhibition [2]: -1% (inactive)
fluorescence ratio (interference) [3]: 1 (inactive)
fold change [4, 7]: 1.07 (inactive)
fold change [4, 8]: 1.38
cell count [4, 9]: 9110
cell count [4, 10]: 8530
outcome [5]: inactive
z-score [6]: 0.315 (inactive)

O=C(O)Cc1c[nH]c2ccc(O)cc12
period change [1]: -0.095 h (inactive)
inhibition [2]: -2% (inactive)
fluorescence ratio (interference) [3]: 1 (inactive)
fold change [4, 7]: 1.08 (inactive)
fold change [4, 8]: 0.669
cell count [4, 9]: 9930
cell count [4, 10]: 9210
outcome [5]: inactive
z-score [6]: 0.08 (inactive)

CSc1nc(N)c2ncn([C@@H]3O[C@H](COP(=O)(O)OP(=O)(O)O)[C@H](O)C3O)c2n1 (some centres undefined)
period change [1]: -0.26 h (inactive)
inhibition [2]: 33% (inactive)
fluorescence ratio (interference) [3]: 0.9 (inactive)
fold change [4, 7]: 1.03 (inactive)
fold change [4, 8]: 1.82
cell count [4, 9]: 11000
cell count [4, 10]: 10800
outcome [5]: inactive
z-score [6]: 0.32 (inactive)

O=C(O)c1cc(=O)cc(C(=O)O)[nH]1
period change [1]: -0.025 h (inactive)
inhibition [2]: 0% (inactive)
fluorescence ratio (interference) [3]: 1 (inactive)
fold change [4, 7]: 0.984 (inactive)
fold change [4, 8]: 1.62
cell count [4, 9]: 10200
cell count [4, 10]: 10300
outcome [5]: inactive
z-score [6]: 0.285 (inactive)

Cc1nc(N=Nc2ccc(C(=O)O)cc2)c(COP(=O)(O)O)c(C=O)c1O
period change [1]: -0.16 h (inactive)
inhibition [2]: 43% (active)
fluorescence ratio (interference) [3]: 1 (inactive)
fold change [4, 7]: 1.04 (inactive)
fold change [4, 8]: 0.656
cell count [4, 9]: 10100
cell count [4, 10]: 9680
outcome [5]: inactive
z-score [6]: 0.49 (inactive)

Nc1c(S(=O)(=O)O)cc(Nc2ccc(Nc3nc(Cl)nc(Nc4ccc(S(=O)(=O)O)cc4)n3)c(S(=O)(=O)O)c2)c2c1C(=O)c1ccccc1C2=O
period change [1]: 0.105 h (inactive)
inhibition [2]: 86% (active)
fluorescence ratio (interference) [3]: 0.7 (active)
fold change [4, 7]: 1.07 (inactive)
fold change [4, 8]: 0.889
cell count [4, 9]: 9580
cell count [4, 10]: 8990
outcome [5]: inactive
z-score [6]: 4.81 (active)

NC1C=CC=C(C(=O)O)C1 (centres undefined)
period change [1]: 0.115 h (inactive)
inhibition [2]: 0% (inactive)
fluorescence ratio (interference) [3]: 1 (inactive)
fold change [4, 7]: 1.08 (inactive)
fold change [4, 8]: 2.16
cell count [4, 9]: 9940
cell count [4, 10]: 9200
outcome [5]: inactive
z-score [6]: 0.355 (inactive)

CCC1(O)CC2CN(CCc3c([nH]c4ccccc34)[C@@](C(=O)OC)(c3cc4c(cc3OC)N(C=O)C3[C@]45CCN4CC=C[C@@](CC)([C@@H](OC(C)=O)[C@]3(O)C(=O)OC)[C@H]45)C2)C1 (some centres undefined)
period change [1]: 0.81 h (active)
inhibition [2]: 2% (inactive)
fluorescence ratio (interference) [3]: 1 (inactive)
fold change [4, 7]: 1.3 (inactive)
fold change [4, 8]: 1.29
cell count [4, 9]: 1490
cell count [4, 10]: 1140
outcome [5]: inactive
z-score [6]: -0.935 (inactive)

CN(C)C(N)=NCCC[C@H](N)C(=O)O
period change [1]: -0.14 h (inactive)
inhibition [2]: -2% (inactive)
fluorescence ratio (interference) [3]: 1 (inactive)
fold change [4, 7]: 0.963 (inactive)
fold change [4, 8]: 1.27
cell count [4, 9]: 9830
cell count [4, 10]: 10200
outcome [5]: inactive
z-score [6]: 0.265 (inactive)

Cn1cc(C(F)(F)F)nc1-c1ccc(OCC(O)CNCCOc2ccc(O)c(C(N)=O)c2)cc1 (centres undefined)
period change [1]: -0.065 h (inactive)
inhibition [2]: 0% (inactive)
fluorescence ratio (interference) [3]: 1 (inactive)
fold change [4, 7]: 0.893 (inactive)
fold change [4, 8]: 1.45
cell count [4, 9]: 9830
cell count [4, 10]: 11000
outcome [5]: inactive
z-score [6]: -0.695 (inactive)

NCCS(=O)O
period change [1]: 0.035 h (inactive)
inhibition [2]: -3% (inactive)
fluorescence ratio (interference) [3]: 1 (inactive)
fold change [4, 7]: 1 (inactive)
fold change [4, 8]: 0.978
cell count [4, 9]: 10600
cell count [4, 10]: 10500
outcome [5]: inactive
z-score [6]: 0.415 (inactive)

CC(=O)SC1CC2=CC(=O)CC[C@]2(C)C2CC[C@@]3(C)C(CC[C@@]34CCC(=O)O4)C12 (some centres undefined)
period change [1]: 0.045 h (inactive)
inhibition [2]: -4% (inactive)
fluorescence ratio (interference) [3]: 1 (inactive)
fold change [4, 7]: 1.07 (inactive)
fold change [4, 8]: 1.82
cell count [4, 9]: 7810
cell count [4, 10]: 7280
outcome [5]: inactive
z-score [6]: 1.24 (inactive)
